# Measured values reported in PubChem BioAssay AID492964 (The Scripps Research Institute Molecular Screening Center, 2010).
# Hit rate of the full screen: of about 1,800 compounds, about 880 (49%) were called active. So high a share suggests a set chosen from earlier hits. Not all results are given here. Unmarked numbers belong to inactive results. Cut-off read from the data, not from the text of the source: active = inhibition above about 55%; inactive = the rest.
# Biological target: Orexin/Hypocretin receptor type 1 (Homo sapiens) (UniProt O43613)
# Sequence (O43613 whole entry, looked up): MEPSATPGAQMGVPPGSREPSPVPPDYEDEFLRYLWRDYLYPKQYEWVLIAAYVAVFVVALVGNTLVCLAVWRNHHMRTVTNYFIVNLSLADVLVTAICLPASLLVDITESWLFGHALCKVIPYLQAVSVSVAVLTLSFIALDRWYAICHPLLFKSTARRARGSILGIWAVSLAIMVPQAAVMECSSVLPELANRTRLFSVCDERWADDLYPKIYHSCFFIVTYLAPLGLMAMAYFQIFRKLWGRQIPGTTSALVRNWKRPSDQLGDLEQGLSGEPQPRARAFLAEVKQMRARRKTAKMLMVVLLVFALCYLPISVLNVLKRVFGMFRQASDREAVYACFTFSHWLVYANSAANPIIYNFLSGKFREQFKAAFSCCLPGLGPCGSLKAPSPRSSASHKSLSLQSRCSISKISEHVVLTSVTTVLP
# Assay: OX1R (HCRTR1) antagonists, confirmation, cell-based, HTRF (AID 492964);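 note: CHO cells expressing OX1R stimulated with orexin A at about EC80; 0% = agonist challenge alone and 100% = reference antagonist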
# Settings: OX1R-expressing cells, HTRF antagonist assay; at 6.6 µM; active compounds read high
row,Structure (SMILES),inhibition
1,CC(C)(C)NC(=O)CN(C(=O)c1csnn1)c1ccccc1-c1ccccc1,55.5% (active)
2,O=C(Nc1nnc(C2=COCCO2)o1)c1ccc([N+](=O)[O-])s1,49.7%
3,Cc1cccn2c(=O)c3cc(C#N)c(=NC(=O)c4cccnc4)n(CC4CCCO4)c3nc12 (stereo not drawn),44.2%
4,COc1cc2ccccc2cc1C(=O)Nc1ccc(N2CCOCC2)cc1,56.8% (active)
5,CCn1c(=N)c(C(=O)NCCCOC)cc2c(=O)n3cccc(C)c3nc21,47.5%
6,O=C(OC1CCOC1=O)c1ccc(-c2nc3ccccc3s2)s1 (stereo not drawn),98.5% (active)
7,O=C(NC(Cc1c[nH]c2ccccc12)C(=O)N/N=C/c1ccc(Br)cc1)c1cccs1 (stereo not drawn),81.2% (active)
8,CN(C(=O)CSc1nnc(-c2n[nH]c3ccccc23)o1)c1ccccc1,35%
9,Cc1ccc2c(c1)nnc1nnc(SCC(=O)O)n12,63.9% (active)
10,O=C(Nc1ccc2sc3ccccc3c(=O)c2c1)c1ccccc1Cl,95.8% (active)
11,O=C(Nc1nnc(-c2ccccc2)o1)c1cc(-c2cccs2)nc2ccccc12,75.6% (active)
12,CC(NC(=O)c1cccc2ccccc12)c1ccc2c(c1)CCCC2 (stereo not drawn),64.9% (active)
13,C/C(N)=C(/C#N)C(=O)COC(=O)c1cc(-c2ccc(C)cc2)nc2ccccc12,27.5%
14,COc1ccccc1N1CC(C(=O)Nc2ccc(S(=O)(=O)N3CCOCC3)cc2)CC1=O (stereo not drawn),16.2%
15,C=CCn1c(SCC(=O)Nc2nc3ccccc3s2)nnc1-c1ccccc1O,76.1% (active)
16,COc1ccc(CCNC(=O)/C(C#N)=C2\N=C(NC(=O)c3cccs3)c3ccccc32)cc1,19.5%
17,CCOc1ccc(NC(=O)CCS(=O)(=O)c2cccc3nsnc23)cc1,31.9%
18,O=C(Nc1ccccc1Cl)/C(Cl)=C(\Cl)S(=O)c1ccccc1 (stereo not drawn),89.9% (active)
19,Cc1cc(=O)oc(C)c1C(=O)NCCN(C)Cc1ccccc1,12.3%
20,Cc1ccc([C@@H]2CC=C(C(=O)O)[C@H](c3cccc(Cl)c3)N2S(=O)(=O)c2ccc(C)cc2)cc1,82.8% (active)

row,Structure (SMILES),inhibition
1,C[n+]1ccccc1C1CCCC/C1=N\Nc1ccc([N+](=O)[O-])cc1[N+](=O)[O-] (stereo not drawn),35.2%
2,CCn1c(O)c(N=NC2=NC(=O)CS2)c2cc(C)ccc21,28.9%
3,Nc1nc(-c2sc3nc4c(cc3c2N)CCCC4)nc(N2CCOCC2)n1,94.8% (active)
4,O=C(N/N=C/c1sc(N2CCCCC2)nc1-c1cccs1)c1cccnc1,89.2% (active)
5,COc1cccc(N=c2oc3c(C)ncc(CO)c3cc2C(N)=O)c1,51.7%
6,Nc1nc(COC(=O)CCC(=O)c2ccc(Cl)cc2)nc(Nc2ccccc2)n1,38.7%
7,Cc1cc(-c2ccc(C)c(S(=O)(=O)NC(C)Cc3ccco3)c2)on1 (stereo not drawn),30.2%
8,COC(=O)N/N=C/c1c[n+]([O-])c2ccccc2[n+]1[O-],69.1% (active)
9,CC(=O)c1cccc(NC(=O)C2CCCN2S(=O)(=O)c2cccc3nsnc23)c1 (stereo not drawn),101% (active)
10,S=c1[nH]nc(-c2cc(-c3ccccc3)n[nH]2)n1/N=C/c1c2ccccc2cc2ccccc12,60% (active)
11,CC(C)CC[n+]1ccn(C2=C([O-])c3ccccc3C(=O)/C2=N\S(=O)(=O)c2ccccc2)c1,51.6%
12,COc1ccc2[nH]c(=O)c(CNc3ccc(C)c(C)c3)cc2c1,31.3%
13,O=C(N/N=C/c1c(Cl)[nH]c2ccccc12)c1sc2ccccc2c1Cl,92.5% (active)
14,COc1cccc(C(=O)NC(=O)Nc2nc(C)cc(C(F)(F)F)n2)c1,57.7% (active)
15,O=C(/C=C/c1ccco1)Nc1cccc(-c2nc3ccccc3[nH]2)c1,59% (active)
16,Cc1oc2c(c1C(=O)N1CCOCC1)C(=O)c1ccccc1C2=O,78.8% (active)
17,O=C(O)CCC(=O)Nc1nc2ccc([N+](=O)[O-])cc2s1,50.8%
18,COc1cccc(/C=N/NC(=O)c2[nH]nc3c2CCc2ccccc2-3)c1O,55% (active)
19,Cc1ccccc1S(=O)(=O)N1[C@@H](c2cccc(Cl)c2)C(C(=O)O)=CC[C@H]1c1ccc(Cl)cc1,87.4% (active)
20,COc1cccc(/C=C/c2ccc3ccccc3n2)c1OC(C)=O,37.3%

row,Structure (SMILES),inhibition
1,COc1ccc(CCn2c(NCCCN3CCOCC3)nc3c2c(=O)[nH]c(=O)n3C)cc1,15.3%
2,O=C(Oc1ccccc1C(=S)N1CCCCC1)c1cc([N+](=O)[O-])cc([N+](=O)[O-])c1,35.2%
3,COc1ccc(N2CC(C(=O)NCCN3C(=O)S/C(=C\c4cccnc4)C3=O)CC2=O)c(OC)c1 (stereo not drawn),106% (active)
4,CC(C)(C)NC(=O)Cn1cnc2cc([N+](=O)[O-])ccc2c1=O,43.3%
5,CCC(=O)N(C)C(c1ccccc1Cl)c1nnnn1-c1c(C)cccc1C (stereo not drawn),64% (active)
6,COCCNC(=O)Nc1ccc2nc(-c3ccco3)c(-c3ccco3)nc2c1,32.4%
7,CC(=O)Oc1ccc(C(C)=O)c2c1OCCO2,19.2%
8,Cc1c(/C=N\NC(=O)c2cc3ccccc3o2)c2ccccc2n1C,83.1% (active)
9,CN1CCN(/N=C/c2ccc(-c3ccc([N+](=O)[O-])cc3)o2)CC1,26.4%
10,O=C(NCc1ccco1)C1CCCN(S(=O)(=O)c2cccc3nonc23)C1 (stereo not drawn),16.2%
11,COc1ccc2sc(-c3ccc(N(C)C)cc3)c(C#CCO)c2c1,62.2% (active)
12,Cc1cccc(NS(=O)(=O)c2cccc(C(=O)NNC(=O)c3ccccc3O)c2)c1,30.5%
13,COc1cccc(/C=N/Nc2cc(C)nc(-c3ccccc3O)n2)c1O,92.3% (active)
14,Cc1cc(C(=O)NC2CCCc3c2cnn3-c2cccc(C)c2C)c(C)o1 (stereo not drawn),63.8% (active)
15,Cc1ccc(Nc2nc(CSc3nnnn3-c3ccccc3)cc(=O)[nH]2)cc1,22.3%
16,O=C(Cc1ccccc1)N1CCN(S(=O)(=O)c2ccc([N+](=O)[O-])cc2)CC1,61.2% (active)
17,CCOc1cc(/C=C(\C#N)c2nc(-c3cccs3)c(NC(C)=O)s2)ccc1O,73.3% (active)
18,COc1cc(C(=S)N2CCOCC2)cc(OC)c1OC(=O)c1ccc([N+](=O)[O-])cc1[N+](=O)[O-],88.1% (active)
